PGE2 EP2 inh = blocks the human prostaglandin E2 receptor EP2. C6 glioma cells expressing human EP2, cAMP TR-FRET; cells stimulated with saturating PGE2. inhibition, % at 25 µM. actives 0.52% (n = 260,000). AID 1422;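 active means percent inhibition above 40 after rounding to a whole number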;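 further: rat C6 glioma host cells with rolipram phosphodiesterase inhibitor present; the protocol text gives 20 µM as final concentration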
p47phox inh = inhibitors of human p47phox binding. P14598. AID 1274. p47phox/p22phox peptide binding, fluorescence polarization, 2 h. inhibition, % at 24.7 µM. actives 0.53% (n = 220,000);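 active means inhibition above about 30%, limit read from the data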;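 further: 0% = p47phox with labelled peptide and 100% = labelled peptide alone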
Target sequence (P14598 whole entry, looked up): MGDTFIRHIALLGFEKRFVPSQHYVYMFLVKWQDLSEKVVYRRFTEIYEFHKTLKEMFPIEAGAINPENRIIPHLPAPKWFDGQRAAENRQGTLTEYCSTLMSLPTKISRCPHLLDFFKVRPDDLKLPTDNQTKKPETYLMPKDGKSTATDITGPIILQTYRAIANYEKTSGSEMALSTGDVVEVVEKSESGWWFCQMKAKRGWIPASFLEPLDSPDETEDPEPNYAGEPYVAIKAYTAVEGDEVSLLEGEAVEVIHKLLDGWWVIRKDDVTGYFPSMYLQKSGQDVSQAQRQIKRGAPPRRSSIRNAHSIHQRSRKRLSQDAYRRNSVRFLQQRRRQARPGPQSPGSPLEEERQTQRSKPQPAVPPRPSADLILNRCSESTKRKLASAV
Furin inhibitor = inhibitors of human furin; purified furin, fluorogenic substrate cleavage; inhibition, % at 20 µM or 30 µM; actives 0.061% (n = 220,000); P09958; AID 463115; in the data active means inhibition above about 25%
HSV augment = increases HSV replication in cells. HSV replication augmentation in cells, fold increase. maximum fold increase. actives 0.005% (n = 220,000); in the data active means maximum fold increase above about 1.5; tested in PC3 cells
EP2 modulator = modulates human prostaglandin E2 receptor EP2 signaling; P43116; EP2-expressing cells, cAMP HTRF FRET, PGE2 co-stimulation; induction, % at 25 µM; actives 0.83% (n = 260,000); AID 940;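 active means compounds whose cAMP rise, as percent of the full-agonist control response, exceeds 60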;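 further: rat C6 glioma line stably carrying human EP2 under a CMV promoter; the protocol text gives 20 µM as final concentration; 100% = response of wells given 1 µM PGE2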
Wee1 stabilizer = inhibitors of human Wee1 degradation. P30291. HeLa Luc-Wee1K328M stability, luciferase luminescence; 100% = proteasome inhibitor MG132 effect. reporter increase, % at 5 µM. actives 1.2% (n = 220,000);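 active means activation above the mean of all tested compounds plus 3 SD, set per screening run, cut at about 8.8% in these data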;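 further: cells exposed to compound for 20 h before luminescence read; 0% = DMSO alone and 100% = MG132 at 30 µM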
Active calls of the source: *; i = inactive; · = no result shown; ! = not confirmed by another sample. Most compounds without a hit are left out; they make up all but 2.8% or so of the library.

SMILES	PGE2 EP2 inh	p47phox inh	Furin inhibitor	HSV augment	EP2 modulator	Wee1 stabilizer
COc1ccc(CNC(=O)CSc2nc(N)c3c(C)c(C)sc3n2)cc1	8.4	·	·	·	5.2	·
O=C(Cc1ccc2c(c1)OCO2)N1CCC(O)(c2cccc(F)c2)CC1	6.5	·	·	·	-35.5	·
CCCOc1ccc(/C(O)=C2/C(=O)C(=O)N(CCCn3ccnc3)C2c2ccc(C)o2)cc1 (centres undefined)	8.1	-10.6	-12.1	i	18.1	9.7*
Cc1cc(=O)oc2cc(OCC(=O)c3ccc4c(c3)NC(=O)CO4)ccc12	1.6	37.5*	-16.0	i	-10.7	-1.8
N#Cc1cc(-c2ccccc2)nn1-c1ccccc1	15.8	33.7*	-14.1	i	-9.6	-2.2
COc1cc2cc(CN(Cc3cccs3)C(=O)c3cccc(F)c3)c(=O)[nH]c2cc1OC	7.9	·	·	·	-17.6	·
COc1ccc(OCCCC(=O)Nc2cccc(C(C)=O)c2)cc1	51.3*	-9.0	-15.3	i	-6.3	0.4
COC(=O)c1sc2ncccc2c1OCc1c(Cl)cccc1Cl	4.3	0.9	-14.2	i	61.9*	1.4
Cc1ccc2c(c1)cc(CN(Cc1cccnc1)C(=O)C1CCC1)c1nnnn12	3.1	·	·	·	6.3	·
Cc1ccc(S(=O)(=O)N2CCN(C(=O)CC(C)(C)C)CC2)cc1	5.6	-4.3	-8.0	i	8.9	9.8*
CCCn1ncc(C)c1NC(=O)Cn1nc2c(C)cc3ccc(OC)cc3n2c1=O	7.5	·	·	·	-18.1	·
CCN1C(=O)C(c2ccc(F)cc2)C2(CCN(C(=O)Nc3ccccc3F)CC2)C1=O (centres undefined)	·	·	·	·	-35.3	·
CCCCC(=O)O[C@H]1CCC2C3CCc4cc(O)ccc4C3CC[C@@]21C (some centres undefined)	8.1	·	·	·	18.6	·
CCCNC(=S)N(Cc1cc2c(C)ccc(C)c2[nH]c1=O)C1CCCCC1	15.6	·	·	·	11.5	·
COCCn1nnnc1C(C(C)C)N(Cc1cc2cc(C)c(C)cc2[nH]c1=O)C1CCCC1 (centres undefined)	12.9	·	·	·	-31.9	·
N#CC(c1ccccc1)(c1ncc(C(F)(F)F)cc1Cl)N1CCOCC1 (centres undefined)	·	41.7*	-27.8	·	16.8	-3.2
Cc1cccc(NC(=O)C(=O)NCC2CCCO2)c1 (centres undefined)	7.0	-2.0	-20.9	i	21.4	8.8*
COCCN1C(=O)c2oc3cc(C)c(C)cc3c(=O)c2C1c1ccc(O)cc1 (centres undefined)	5.4	·	-23.3	i	·	9.1*
O=c1[nH]c2nonc2nc1/C=C(\O)c1ccccc1	5.0	·	·	·	-20.2	·
COc1cc(CCc2ccc3c(c2)OCO3)oc(=O)c1	16.5	10.2	-29.9	i	63.4*	·
O=C1C2ON(c3ccccc3)C(c3ccccc3F)C2C(=O)N1c1ccccc1 (centres undefined)	11.2	-73.0	-24.7	i	25.5	-0.9
CC(=O)[C@H]1CC[C@@H]2[C@]1(C)CC=C1[C@@]23C=C[C@@]2(C[C@H](O)CC[C@@]12C)[C@H](C(=O)O)[C@@H]3C(=O)O	40.8*	·	·	·	33.8	·
CN(C)CCCN1C(=O)c2cccc3c([N+](=O)[O-])ccc(c23)C1=O	80.1*	10.0	-14.5	·	-66.5	2.5
c1ccc(C2=Nn3c(nnc3-c3ccncc3)SC2)cc1	·	-3.0	7.7	·	52.6	-4.3
Cc1onc(-c2c(Cl)cccc2Cl)c1C(=O)N1CCN(c2ccccc2)CC1	4.0	-2.0	-11.0	i	-22.2	-0.5
SMILES	PGE2 EP2 inh	p47phox inh	Furin inhibitor	HSV augment	EP2 modulator	Wee1 stabilizer
CC(C)(C)c1ccc(C(=O)N(Cc2cc3cc4c(cc3[nH]c2=O)OCCO4)C2CCCC2)cc1	12.3	·	·	·	24.5	·
Cc1ccc(NC(=O)C2CCN(S(=O)(=O)c3c(C)n[nH]c3C)CC2)nc1	8.5	-4.7	-21.0	i	15.9	10.5*
CCCn1c(-c2ccccc2N)n[nH]c1=S	11.8	·	·	·	-0.7	·
O=C(Nc1nncs1)c1ccc(S(=O)(=O)c2ccccc2)cc1	11.4	-10.0	-3.6	i	-4.8	9.3*
O=[N+]([O-])c1cc2oc3c(c2c(C=NCc2ccccc2)c1O)CCCC3	48.4*	-37.0	7.1	i	22.0	-0.8
CN(C)[C@H]1C(=O)C(C(=O)NCN2CCCC2)=C(O)[C@@]2(O)C(=O)C3=C(O)c4c(O)cccc4[C@](C)(O)[C@H]3C[C@H]12	44.0*	·	·	·	7.3	·
CC1CC(C)CN(C(=O)C(Cc2ccccc2)n2cccc2)C1 (centres undefined)	7.8	2.1	-12.9	i	61.8*	0.1
CCOc1ccc(CN2CCN(S(=O)(=O)c3ccc4ccccc4c3)CC2)cc1OC	10.6	·	·	·	-37.5	·
CCCCOC(=O)CNc1n[nH]c(=S)[nH]c1=O	113.7*	-9.5	-13.5	i	-31.7	-3.1
CN1C(=S)N(c2cccnc2)C(=O)/C1=C\c1ccc(N(C)C)cc1	7.0	85.8*	-19.5	i	-4.5	1.0
COC(=O)C1=CN(CC2CCCO2)C=C(C(=O)OC)C1c1ccsc1 (centres undefined)	10.6	-7.7	-61.5	i	24.8	1.2
Cc1cc(C)c2[nH]c(=O)c(C(c3nnnn3C(C)(C)C)N3CCN(Cc4ccccc4)CC3)cc2c1 (centres undefined)	12.7	·	·	·	-7.4	·
O=C(NC1CC1)c1cc2c(s1)-c1ccccc1OC2	13.4	1.7	-297.0	i	2.8	-2.7
O=C(O[C@@H]1OC2COC(=O)c3cc(O)c(O)c(O)c3-c3c(cc(O)c(O)c3O)C(=O)O[C@@H]([C@H]1O)[C@@H]2O)c1cc(O)c(O)c(O)c1	4.0	-4.5	-5.6	i	30.6	9.7*
C[C@H]1C[C@@H]2[C@@H]3CCC4=CC(=O)C=C[C@@]4(C)[C@@]3(F)[C@H](O)C[C@@]2(C)[C@]1(O)C(=O)COP(=O)(O)O	41.6*	·	·	·	14.4	·
COc1ccc(Cn2nnnc2C(c2cc3cccc(C)c3[nH]c2=O)N2CCCCC2)cc1 (centres undefined)	9.6	·	·	·	-24.7	·
O=c1c2ccccc2nc(CSc2nnnn2-c2ccccc2)n1-c1ccccc1Cl	·	40.5*	-19.6	·	-3.1	-0.3
NC1=NC[C@H](Cc2ccc(O)cc2)N1CCc1cccc2ccccc12	8.8	62.6*	-21.6	i	-2.9	·
Oc1ccc(Br)cc1C1CC(c2ccccc2)=NC(c2ccco2)N1 (centres undefined)	16.4	·	·	·	-33.8	·
COc1ccc(OCCCC(=O)Nc2cccc(SC)c2)cc1	5.0	-11.9	-12.8	i	-6.8	-1.7
Cc1ccc2[nH]c(=S)c(C#N)cc2c1	20.2	·	·	·	-2.7	·
Cc1cccc2cc(C(c3nnnn3Cc3ccccc3)N3CCCCC3)c(=O)[nH]c12 (centres undefined)	12.8	·	·	·	68.5*	·
Cc1cc(C(C)(C)C)oc1C(=O)NCCCNC(=O)c1oc(C(C)(C)C)cc1C	7.2	-16.3	-8.2	i	60.6*!	3.3
CCOc1ccccc1NC(=O)CSc1nc(-c2ccccc2)nc2ccccc12	6.3	·	·	·	60.8*	·
CCOc1ccc(N2C(=O)c3ccc(C(=O)OCC(=O)N(CC)C4CCS(=O)(=O)C4)cc3C2=O)cc1 (centres undefined)	9.5	43.9*	-16.6	i	-29.8	-0.2
COc1ccc(-c2cc(C(=O)Nc3cccc(S(=O)(=O)NCc4ccco4)c3)c3ccccc3n2)cc1OC	11.8	-60.0	-5.3	i	-25.1	3.8

High-throughput results as filed in PubChem BioAssay.
